Measured values published in PubChem BioAssay (NCATS).
Inconclusive results are not listed. The source made the active and inactive calls. The call rests on the fitted dose curve; in most records, active means well fitted curve in the direction sought with a large enough effect; inconclusive means small, poorly fitted or top-dose-only effect, or another doubt; inactive means no such curve, though single readings can be large; an effect the other way counts as inactive or inconclusive.

Key:
[1] = biological target: Rap guanine nucleotide exchange factor 3 (Homo sapiens) (UniProt O95398); test: Confirmatory qHTS for agonist of cAMP-regulated guanine nucleotide exchange factor 3 (EPAC1) (AID 1645881);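 further: EPAC1 catalysed release of BODIPY-GDP from Rap1B seen as fluorescence loss; nearly all actives have a fitted effect of over 75% in size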
[2] = biological target: Rap guanine nucleotide exchange factor 4 (Homo sapiens) (UniProt Q8WZA2); test: Confirmatory qHTS for agonist of cAMP-regulated guanine nucleotide exchange factor 4 (EPAC2) (AID 1645884);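 further: nucleotide exchange releases bodipy-GDP from Rap1 and this lowers its fluorescence; nearly all actives have a fitted effect of over 65% in size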
[3] = biological target: Rap guanine nucleotide exchange factor 4 (Homo sapiens) (UniProt Q8WZA2); test: Confirmatory qHTS for antagonist of cAMP-regulated guanine nucleotide exchange factor 4 (EPAC2) (AID 1645885); further: nearly all actives have a fitted effect of over 25% in size
[4] = biological target: Rap guanine nucleotide exchange factor 3 (Homo sapiens) (UniProt O95398); test: Counterscreen qHTS for antagonist of cAMP-regulated guanine nucleotide exchange factor 3 (EPAC1) (AID 1645888);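 further: fluorescence loss as bound BODIPY-GDP is released from Rap1B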
Method in brief: (§1)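 Measured: fluorescence of BODIPY-GDP bound to Rap1B, which falls as exchange proceeds. Conditions include 50 uM competing GDP, 5 and 30 min reads, and a later cAMP challenge for antagonist detection.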

[5] = biological target: Rap guanine nucleotide exchange factor 3 (Homo sapiens) (UniProt O95398); test: Counterscreen qHTS for agonist of cAMP-regulated guanine nucleotide exchange factor 3 (EPAC1) (AID 1645889); further: nearly all actives have a fitted effect of over 40% in size
Method in brief: as §1

Measured: Potency

Chain of Rap guanine nucleotide exchange factor 3 (Homo sapiens) (O95398 whole entry, looked up): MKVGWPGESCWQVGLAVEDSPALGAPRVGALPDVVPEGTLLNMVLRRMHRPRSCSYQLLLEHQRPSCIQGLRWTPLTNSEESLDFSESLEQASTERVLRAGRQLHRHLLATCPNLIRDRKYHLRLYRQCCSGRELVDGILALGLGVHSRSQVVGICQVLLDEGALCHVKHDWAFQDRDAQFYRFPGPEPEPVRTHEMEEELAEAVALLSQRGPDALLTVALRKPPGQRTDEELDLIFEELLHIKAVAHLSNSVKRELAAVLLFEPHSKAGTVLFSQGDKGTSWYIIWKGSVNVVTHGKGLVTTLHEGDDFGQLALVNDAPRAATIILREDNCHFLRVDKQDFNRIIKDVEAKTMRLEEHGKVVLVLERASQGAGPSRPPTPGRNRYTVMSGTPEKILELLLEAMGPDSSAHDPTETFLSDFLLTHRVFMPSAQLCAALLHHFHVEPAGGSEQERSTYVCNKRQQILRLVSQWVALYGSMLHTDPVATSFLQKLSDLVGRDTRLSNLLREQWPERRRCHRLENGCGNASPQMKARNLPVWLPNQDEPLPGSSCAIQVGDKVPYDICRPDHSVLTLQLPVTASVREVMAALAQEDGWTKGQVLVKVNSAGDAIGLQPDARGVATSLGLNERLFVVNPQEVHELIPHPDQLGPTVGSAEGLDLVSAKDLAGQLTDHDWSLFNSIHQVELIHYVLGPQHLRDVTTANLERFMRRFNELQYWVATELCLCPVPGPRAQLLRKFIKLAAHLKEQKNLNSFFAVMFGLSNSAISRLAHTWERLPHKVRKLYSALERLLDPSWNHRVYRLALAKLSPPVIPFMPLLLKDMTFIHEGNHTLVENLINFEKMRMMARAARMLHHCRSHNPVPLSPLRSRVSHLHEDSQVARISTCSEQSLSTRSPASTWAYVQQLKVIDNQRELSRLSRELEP
Chain of Rap guanine nucleotide exchange factor 4 (Homo sapiens) (Q8WZA2 whole entry, looked up): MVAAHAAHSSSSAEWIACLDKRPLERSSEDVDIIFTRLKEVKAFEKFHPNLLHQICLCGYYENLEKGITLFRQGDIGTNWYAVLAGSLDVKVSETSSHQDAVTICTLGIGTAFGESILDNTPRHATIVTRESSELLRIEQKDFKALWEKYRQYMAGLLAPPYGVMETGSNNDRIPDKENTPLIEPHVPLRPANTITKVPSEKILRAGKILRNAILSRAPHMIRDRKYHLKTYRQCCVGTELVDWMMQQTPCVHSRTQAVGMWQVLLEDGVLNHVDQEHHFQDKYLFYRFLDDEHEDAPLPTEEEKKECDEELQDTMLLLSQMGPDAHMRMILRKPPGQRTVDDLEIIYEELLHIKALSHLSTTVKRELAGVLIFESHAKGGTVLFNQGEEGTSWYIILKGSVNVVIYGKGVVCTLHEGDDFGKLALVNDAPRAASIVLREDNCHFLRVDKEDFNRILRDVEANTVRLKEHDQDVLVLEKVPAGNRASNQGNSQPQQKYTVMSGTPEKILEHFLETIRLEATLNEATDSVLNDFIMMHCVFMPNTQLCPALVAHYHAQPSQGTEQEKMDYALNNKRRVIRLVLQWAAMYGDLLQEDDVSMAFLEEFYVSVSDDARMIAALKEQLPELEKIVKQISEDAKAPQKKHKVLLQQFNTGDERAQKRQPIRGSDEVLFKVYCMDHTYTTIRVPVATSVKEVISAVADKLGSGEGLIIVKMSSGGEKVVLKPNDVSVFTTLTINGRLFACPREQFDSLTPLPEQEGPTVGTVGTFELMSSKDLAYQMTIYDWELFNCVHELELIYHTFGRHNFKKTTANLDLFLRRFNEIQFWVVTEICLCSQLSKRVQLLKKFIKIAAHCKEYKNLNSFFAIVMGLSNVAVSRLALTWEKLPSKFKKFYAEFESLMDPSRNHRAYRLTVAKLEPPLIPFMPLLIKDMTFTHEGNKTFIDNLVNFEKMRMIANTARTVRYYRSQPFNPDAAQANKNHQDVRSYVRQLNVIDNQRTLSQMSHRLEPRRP

Cc1cccc(C)c1-n1nnnc1C(c1ccccc1OC(F)(F)F)N1CCC(n2c(=O)[nH]c3ccccc32)CC1 (centres undefined)
inactive: all assays above

Cn1cccc1/C=C1/C(=O)NC(=O)N(Cc2ccccc2)C1=O
inactive: all assays above

O=C(c1cc(-c2ccc(Cl)cc2)n(-c2ccc(Cl)cc2Cl)n1)N1CCOCC1
not listed: [2]
inactive: all other assays above
